High-throughput results: PubChem BioAssay, National Center for Advancing Translational Sciences (NCATS)
An excerpt weighted towards active compounds, which were near 7.4% of everything screened.
Luciferase inh: inhibitors of firefly (Photinus pyralis) luciferase. AID 1347043. actives 2.5% (n = 76,000). purified P. pyralis luciferase, luminescence, biochemical. Potency, µM (highest dose often 115 µM), usual class: inhibitors. P08659; also: nearly all actives have a fitted effect of over 65% in size
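FLuc 10nM, D-luciferin 10uM, ATP 10uM, Mg acetate 10mM, Tris acetate pH 7.5, Tween/BSA; cpd qHTS; enzyme added last; CCD luminescence.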
SNCA viab count: reduces viability of HEK-293 SNCA reporter cells. Potency, µM (series often up to 57.1 µM), actives largely listed as cytotoxic. HEK-293-SNCA-luc viability, GF-AFC fluorescence, 24 h. actives 0.12% (n = 150,000). AID 1671193; also: nearly all actives have a fitted effect of over 30% in size
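Cytotoxicity counterscreen: after 24 h compound treatment of genome-edited SNCA-luciferase HEK-293 cells, live-cell protease substrate GF-AFC read by fluorescence after 30 min; activity scaled between DMSO (0%) and medium-only (-100%), curves Hill-fitted.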
SNCA expr inhib: reduces expression of the alpha-synuclein gene. HEK-293 SNCA-luciferase knock-in, luminescence, 24 h. Potency, µM (highest dose often 57.2 µM), most hits filed as inhibitors. actives 0.17% (n = 140,000); also: nearly all actives have a fitted effect of over 45% in size
NIH3T3 tox: kills NIH 3T3 cells; NIH 3T3 viability, CellTiter-Glo ATP luminescence, 48-72 h; AID 1345082; Potency, µM (highest dose often 96.7 µM), hits mostly inhibitors; actives 4.3% (n = 94,000); also: nearly all actives have a fitted effect of over 55% in size
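Mouse fibroblast NIH 3T3 cells, 400 per well, received compound via pintool and were incubated for 48 or 72 hr prior to CellTiter-Glo ATP luminescence measurement.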
hNpr1 antagonist: antagonists of human natriuretic peptide receptor Npr1 | P16066 | HEK293 hNpr1 GloSensor cGMP, ANP-stimulated luminescence | Potency, µM (series often up to 46.3 µM), most hits filed as inhibitors | actives 1.6% (n = 76,000) | AID 1347048; calls by dose curve; also: nearly all actives have a fitted effect of over 60% in size
Target sequence (P16066 whole entry, looked up): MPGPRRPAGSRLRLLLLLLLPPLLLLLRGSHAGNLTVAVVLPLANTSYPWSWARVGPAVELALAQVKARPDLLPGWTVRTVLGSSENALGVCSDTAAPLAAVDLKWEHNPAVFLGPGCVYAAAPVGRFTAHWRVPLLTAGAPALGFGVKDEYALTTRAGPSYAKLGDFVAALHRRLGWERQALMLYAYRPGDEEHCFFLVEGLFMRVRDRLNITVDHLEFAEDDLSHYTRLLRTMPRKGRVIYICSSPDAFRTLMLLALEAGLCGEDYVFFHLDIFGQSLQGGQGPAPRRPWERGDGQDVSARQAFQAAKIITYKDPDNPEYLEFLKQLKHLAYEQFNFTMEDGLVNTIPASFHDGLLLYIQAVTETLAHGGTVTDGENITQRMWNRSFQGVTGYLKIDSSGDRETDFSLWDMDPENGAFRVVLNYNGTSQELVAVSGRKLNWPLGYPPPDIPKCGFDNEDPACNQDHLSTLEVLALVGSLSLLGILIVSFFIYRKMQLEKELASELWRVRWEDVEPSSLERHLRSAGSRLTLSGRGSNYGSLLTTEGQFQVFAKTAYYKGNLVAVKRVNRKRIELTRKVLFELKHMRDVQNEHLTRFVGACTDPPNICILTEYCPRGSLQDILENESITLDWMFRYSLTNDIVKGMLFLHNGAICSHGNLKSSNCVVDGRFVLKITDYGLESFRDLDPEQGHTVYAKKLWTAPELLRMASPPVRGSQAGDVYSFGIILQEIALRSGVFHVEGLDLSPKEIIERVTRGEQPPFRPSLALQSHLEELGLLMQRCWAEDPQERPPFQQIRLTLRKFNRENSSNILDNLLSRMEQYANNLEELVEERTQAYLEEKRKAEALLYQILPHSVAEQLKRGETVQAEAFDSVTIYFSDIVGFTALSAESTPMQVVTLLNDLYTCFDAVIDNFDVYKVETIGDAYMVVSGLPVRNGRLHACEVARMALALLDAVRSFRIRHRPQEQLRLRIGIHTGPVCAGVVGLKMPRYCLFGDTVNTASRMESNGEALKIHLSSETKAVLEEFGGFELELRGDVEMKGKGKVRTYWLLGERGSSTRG
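HEK293 cells stably expressing human Npr1 and cGMP GloSensor pGS-40F, loaded 2 h with 2% GloSensor reagent, given compound 30 min at room temperature. Luminescence read before and 20 min after 0.1 nM hNppA.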
HEK cytotox: HEK 293 cell cytotoxicity | HEK 293 viability, ATP luminescence (CellTiter-Glo), 48-72 h | AID 1345083 | Potency, µM (highest dose often 115 µM), most hits filed as inhibitors | actives 6.6% (n = 94,000); also: nearly all actives have a fitted effect of over 60% in size
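CellTiter-Glo luminescence (cellular ATP) was read after 48 or 72 hr of compound exposure at 37 degree Celsius. Cells were HEK 293 plated at 250 cells/well.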
Large screens that a line does not name were inactive. Unless noted, calls follow the shape of the dose curve; as a rule, active = well fitted curve in the direction sought with a large enough effect; inconclusive = small, poorly fitted or top-dose-only effect, or another doubt; inactive = no such curve, though single readings can be large; an effect the other way counts as inactive or inconclusive.

O=C(NC1CC1)C1(CCO)CCN(c2ncccn2)C1 (stereo not given)	none
CN1CCC2(C1)CN(CC1CCOCC1)c1ccc(C(=O)NCc3ccccc3)cc12 (stereo not given)	NIH3T3 tox inconclusive, HEK cytotox inconclusive
Cn1cc(-c2cnc3[nH]cc(CC(=O)NC4CCC4)c3c2)cn1	NIH3T3 tox 32µM, HEK cytotox inconclusive
c1ccc(CCc2nc3nccc(-c4ccsc4)n3n2)cc1	HEK cytotox inconclusive
CCn1ccc(C(=O)N2c3ccccc3CC2c2nc(C(C)C)no2)n1 (stereo not given)	Luciferase inh 40µM, HEK cytotox inconclusive
CC1=C[C@@H](CNC(=O)c2cncnc2)[C@H](C(C)C)C[C@H]1Cc1nnc(-c2ccncc2)o1	NIH3T3 tox inconclusive, HEK cytotox 79.4µM
CC1=C[C@@H](CNC(=O)CN(C)C)[C@H](C(C)C)C[C@H]1Cc1nc2ccccc2[nH]1	SNCA viab count inconclusive, NIH3T3 tox 100µM, HEK cytotox inconclusive
COc1ccc(C(=O)N2CCC(c3n[nH]c(=O)n3Cc3ccc(C)cc3)CC2)cc1F	none
COC(=O)c1cccc(NC(=O)c2ccc3c(c2)N(C)C2CCCCCN2C3=O)c1 (stereo not given)	Luciferase inh inconclusive, NIH3T3 tox 45µM, hNpr1 antagonist inconclusive, HEK cytotox inconclusive
O=C(c1nn(CC2CC2)c2c1CNCC2)N1CCC(Cc2ccccc2)CC1	NIH3T3 tox 39.8µM, HEK cytotox inconclusive (no result: Luciferase inh, hNpr1 antagonist)
Cn1ccc(Nc2nccc3c(=O)cc(-c4cccnc4)oc23)n1	NIH3T3 tox 40µM
COCc1cc(C[C@H]2CNCC[C@H]2CC(=O)N2CCc3cc(OC)c(OC)cc3C2)no1	none
COc1ccc(-c2cc(N3CCCC(NC(=O)Cc4ccc(OC)c(OC)c4)C3)n[nH]2)cc1 (stereo not given)	Luciferase inh inconclusive, NIH3T3 tox inconclusive, hNpr1 antagonist inconclusive, HEK cytotox 35.5µM
COc1cccc(CN2CCC3(CC2)NCCc2c3[nH]c3ccccc23)c1	NIH3T3 tox 35.5µM, HEK cytotox 31.6µM
CC[C@H]1CN(C(=O)C(C)(C)C)CC[C@H]1CC(=O)NCc1ccc(F)cc1	none
COc1cccc(CNC(=O)Cn2nc3n(c2=O)CCCC3)c1	none
CN(c1ccccc1)c1ccc2nnc(-c3cc(C(=O)NCc4ccncc4)ccn3)n2n1	NIH3T3 tox inconclusive, HEK cytotox 71µM
O=C(NC1CCCCC1)[C@@H]1C[C@@H](O)CN1C1CCN(C(=O)c2ccc3ncccc3c2)CC1	none
CC(C)Cc1cc(CNC(=O)Nc2nnc(C(C)(C)C)s2)on1	NIH3T3 tox inconclusive, HEK cytotox 44.7µM
CS(=O)(=O)c1ccc(CN2C[C@@H]3C[C@H]2C(=O)N(Cc2ccc(OC(F)(F)F)cc2)c2ccccc2O3)cc1	SNCA expr inhib inconclusive, NIH3T3 tox 31.6µM, HEK cytotox 31.6µM
O=C1[C@@H]2C[C@@H](CN2CC2CC2)Oc2ccccc2N1Cc1ccccn1	NIH3T3 tox inconclusive, hNpr1 antagonist inconclusive, HEK cytotox inconclusive
O=c1cc(-c2cccnc2)oc2c(NCC3CCOCC3)nccc12	NIH3T3 tox inconclusive
Cc1ccc(-c2c(C(=O)NCCc3ccccc3)nc3sccn23)cc1	NIH3T3 tox 18µM, HEK cytotox 45µM (no result: Luciferase inh, hNpr1 antagonist)
OCc1cccc(-c2ccc3ncc(Nc4cccc(F)c4)n3n2)c1	NIH3T3 tox 28µM, HEK cytotox 56µM
Cc1ccc(CN2Cc3[nH]cnc3C[C@H]2C(=O)N2CCC(Cc3ccccc3)CC2)cc1	SNCA expr inhib inconclusive, NIH3T3 tox 71µM, HEK cytotox inconclusive
O=C(NCCCN1CCOCC1)c1c(OCC2CC2)cc(=O)n2c1CCCCC2	none
CC(C)CC(=O)N1CC(n2cc(COCC3CC3)nn2)C1	none (no result: Luciferase inh, hNpr1 antagonist)
O=C(c1ccc(Cl)cc1)N1CCC2(CC1)C(=O)NCN2CCc1ccc(Cl)cc1	NIH3T3 tox inconclusive, HEK cytotox 40µM (no result: Luciferase inh, hNpr1 antagonist)
COc1ccc(CCC(=O)N2CCC(Cc3n[nH]c(C)n3)CC2)cc1	none (no result: Luciferase inh, hNpr1 antagonist)
O=C(NCc1cccc(C(F)(F)F)c1)c1nc2sccn2c1-c1ccc(F)cc1	NIH3T3 tox inconclusive, HEK cytotox inconclusive (no result: Luciferase inh, hNpr1 antagonist)
CCOCCOC1CCN(S(=O)(=O)c2c(C)noc2C)CC1	none
Cc1nn2c(c1-c1ccccc1C(C)C)N(Cc1ccc(C(=O)O)s1)CCC2	NIH3T3 tox inconclusive, HEK cytotox inconclusive
CN(C)C[C@@H]1CN(S(C)(=O)=O)C[C@H]1NC(=O)c1cnco1	none
COc1ccc(-c2nc(-c3c(C)noc3C)cc3cc(CN(C)C)oc23)cn1	NIH3T3 tox 50µM, HEK cytotox inconclusive
CN1CCCCCCN(C(=O)c2ccc3ncccc3c2)[C@H]2CCC[C@H]2C1=O	NIH3T3 tox inconclusive, HEK cytotox inconclusive
O=C1Cc2c(-c3ccccc3Cl)n[nH]c2CN1Cc1ccccn1	NIH3T3 tox 79µM
O[C@H]1[C@H](NCc2ccc(-c3ccccc3)cc2)[C@H]2CO[C@H](O2)[C@@H]1Oc1ccccc1	SNCA expr inhib inconclusive, NIH3T3 tox 112µM, HEK cytotox 89µM
Fc1ccccc1-c1noc(-c2nc(-c3ccc4c(c3)OCO4)no2)n1	Luciferase inh inconclusive
CCc1[nH]c2ccc(CNC(=O)c3coc(CN4CCOCC4)c3)cc2c1C	Luciferase inh 32µM
O=C(C1CCCC1)N1CC2(CCN(C3COC3)C2)Cc2ccccc21 (stereo not given)	none (no result: Luciferase inh, hNpr1 antagonist)
COc1ccc(CC(=O)N2CCN(C(=O)c3nc4cccnc4n(Cc4ccccc4)c3=O)CC2)cc1	HEK cytotox inconclusive (no result: Luciferase inh, hNpr1 antagonist)
COc1ccccc1C(=O)N1CCC2(C1)NC(=O)c1ccccc1CO2 (stereo not given)	none
COc1cccc(CNC(=O)C2CCN(C(=O)c3ncn4c3COC(c3ccc(F)cc3)C4)CC2)c1 (stereo not given)	Luciferase inh inconclusive
COCCCNc1ccnc(-c2nnc(C)n2-c2ccccc2)c1	NIH3T3 tox 100µM
CNC(=O)c1nc2cccnc2n(Cc2ccccc2OC)c1=O	none (no result: Luciferase inh, hNpr1 antagonist)
CCOc1ccccc1CN1CCCCCCNC(=O)CC1c1ccccc1 (stereo not given)	NIH3T3 tox 25µM, HEK cytotox 32µM
COCCCNC(=O)c1cc(-c2ccc(F)cc2)nc2c1cnn2C	NIH3T3 tox inconclusive, HEK cytotox inconclusive (no result: Luciferase inh, hNpr1 antagonist)
